AddAB inh: growth inhibition of E. coli expressing H. pylori AddAB, primary screen, AddAB inhibitor project, absorbance. inhibition, % at 11.9 µM. hit rate 0.29% among 330,000. AID 435030, 2010; in the data active = inhibition above about 12%;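 also: 0% = vehicle wells of infected cells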
Tat transport: E. coli Tat export inhibitors, primary screen, MC4100, TorA-mCherry reporter, fluorescence, single point; inhibition, % at 10 µM; hit rate 0.036% among 340,000; AID 488895, 2010;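 active = mean replicate inhibition at least 50% and at least half of replicates individually reaching 50%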;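 also: exported cargo escapes ClpAP degradation while cytoplasmic cargo is degraded and loses fluorescence; 0% = median of neutral control wells and 100% = median of NaSCN control wells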
E coli growth-1: E. coli growth inhibition, primary screen, OD600; Escherichia coli growth, 23 h; hits give low values; OD600 absorbance (test concentration not listed); hit rate 0.21% among 330,000;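 active = OD600 absorbance below the run mean of sample wells minus 3.6 SD, in any replicate, cut at about 0.56 in these data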
E coli growth-2: E. coli V3065 growth inhibition, primary screen, counter-screen for AddAB inhibitor project, absorbance, OD600. 18 h. inhibition, % at 11.9 µM. hit rate 0.27% among 330,000. AID 449728, 2010;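 active = inhibition above the campaign's mean inhibition across all tested compounds plus 3 SD, cut at about 9.9% in these data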;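 also: uninfected addAB+ strain grown without phage in ampicillin broth; 0% = DMSO wells and 100% = ciprofloxacin 0.95 µg/ml wells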
phage Ecoli inh: growth loss of phage-infected E. coli, primary screen, RecBCD inhibitor project, absorbance, with phage, HTS | inhibition, % at 11.9 µM | hit rate 0.26% among 360,000 | AID 651602, 2012; in the data active = inhibition above about 11%
RecBCD conf: growth loss of phage-infected RecBCD+ E. coli, confirmation, RecBCD inhibitor project, absorbance, E. coli V66, T4 gene 2 phage; shares compounds with phage Ecoli inh; E. coli V66 + T4 2- phage, growth OD; inhibition, % at 11.9 µM; hit rate 45% among 890;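 active = mean inhibition over triplicates exceeding the hit threshold derived in the original primary screen, cut at about 11% in these data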
Ecoli viability: E. coli viability inhibition, counter-screen for RecBCD inhibitor project, absorbance, high throughput. shares compounds with phage Ecoli inh. absorbance (OD) growth. inhibition, % at 11.9 µM. hit rate 29% among 890; in the data active = inhibition above about 20%;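 also: E. coli strain V66 grown with compound alone and no phage infection; 0% = bacteria with DMSO vehicle only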
AddAB counter: growth loss of phage-infected AddAB-carrying E. coli, confirmation, counter-screen for RecBCD inhibitor project, absorbance, E. coli V3065, T4 phage; hit rate 45% among 890; inhibition, % at 11.9 µM; shares compounds with phage Ecoli inh; AID 651984, 2013; E. coli expressing H. pylori AddAB + T4 phage, OD growth; gene 2 mutant T4, recBCD-deleted host;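 active = mean inhibition above the solvent-only control wells' mean plus 3 SD, cut at about 22% in these data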;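 also: higher means less bacterial growth from phage killing when AddAB is blocked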
Starred values were filed as active, the others as inactive; i = inactive; ? = inconclusive; . = not tested or not shown. Only some compounds are listed: those with a hit (about 0.5% of all), similar ones and a draw of the others.

SMILES | AddAB inh | Tat transport | E coli growth-1 | E coli growth-2 | phage Ecoli inh | RecBCD conf | Ecoli viability | AddAB counter
O=c1cc(-c2ccccc2)oc2cc(O)c(O)c(O)c12 | 12.1 | 10.0 | 0.691 | 10.8* | 11.8* | 5.6 | 9.0 | 7.0
O=C(Nc1ccc(OC(F)F)cc1)Nc1cccc(C(F)(F)F)c1 | 11.4 | -33.4 | 0.532* | 12.8* | 12.2* | 11.4* | 11.8 | 9.6
O=C(NN=Cc1ccc(Cl)cc1Cl)c1n[nH]c2c1CCCC2 | . | . | 0.677 | . | . | . | . | .
CCN1CCN(C(=O)C2=CC(c3ccc(C)cc3)=NS(=O)(=O)N2C)CC1 | -0.3 | 6.3 | 0.754 | -0.1 | 12.1* | -3.4 | -2.0 | -2.8
Nc1nc(N)c2cc(S(=O)(=O)c3ccc4ccccc4c3)ccc2n1 | . | . | . | . | 28.4* | 101.4* | 99.2* | 101.0*
COC(=O)C1(F)C(=O)NC(=O)NC1OC (stereo not given) | . | . | . | . | 22.9* | 27.0* | 16.4 | 46.7*
Oc1cccc2ccc(Nc3ccccn3)nc12 | 11.8 | -14.9 | 0.622 | 18.0* | 12.2* | 5.6 | 8.9 | 5.0
CC1(C)c2[nH]c3ccccc3c2CC2C(=O)N(c3cc(F)ccc3F)C(=O)N21 (stereo not given) | . | . | 0.725 | . | . | . | . | .
CCC(NC(=O)Nc1nnc(C(F)(F)F)s1)(C(F)(F)F)C(F)(F)F | 5.1 | -20.7 | 0.607 | 9.3 | 12.4* | 9.9 | 10.4 | 9.3
COc1ccc(CC2CN3C(=NCC3Cc3ccccc3)N2CCNC(=O)CCC2CCCCC2)cc1 (stereo not given) | . | . | 0.694 | . | . | . | . | .
COc1cccc(C=NNC(=O)c2ccc(-c3ccccc3)cc2)c1O | . | . | 0.725 | . | . | . | . | .
CCOc1ccc(NC(=O)Nc2ccc3nsnc3c2)cc1 | 5.0 | -10.6 | 0.652 | 2.5 | 11.2* | 5.4 | 5.5 | -1.3
CC1(C)c2[nH]c3ccccc3c2CC2C(=O)N(c3ccc(F)cc3F)C(=O)N21 (stereo not given) | . | . | 0.661 | . | . | . | . | .
O=[N+]([O-])c1ccc(O)c2cccnc12 | -2.6 | -12.6 | 0.633 | 0.1 | 2.7 | . | . | .
Cc1ccccc1C=NNC(=O)c1ccc(-n2cnnn2)cc1 | . | . | 0.721 | . | . | . | . | .
O=C1c2ccccc2NC(c2ccc(Cl)cc2Cl)N1O (stereo not given) | 6.3 | ? | 0.736 | 6.0 | 12.1* | 4.6 | 6.3 | 10.9
CCOc1ccc(NN=C(C#N)C(N)=O)cc1 | . | . | 0.665 | . | . | . | . | .
COC(=O)c1ccc(NC(=O)Nc2cccc(F)c2)cc1 | 9.1 | -0.1 | 0.599 | 6.0 | 11.6* | 4.3 | 3.8 | 0.1
O=S(=O)(c1ccc(Cl)cc1)N1CCN(Cc2ccc(O)c3ncccc23)CC1 | 7.9 | 0.6 | 0.703 | 8.6 | 17.4* | 6.2 | 10.8 | 14.3
COc1ccc(-c2oc3cc(OC(C)=O)cc(OC(C)=O)c3c(=O)c2OC)cc1 | . | -2.6 | 0.643 | . | 2.5 | . | . | .
Cc1ccc(NC(=O)CSc2ccc(-c3ccccn3)nn2)cc1 | 9.4 | 7.3 | 0.664 | 4.0 | 10.3 | . | . | .
C#CCOCCOCCOCCNc1nc(N2CCN(C(=O)C(CCCCN)n3cc(C(N)CO)nn3)CC2)nc(N2CCN(C(=O)C(CCC(=O)O)n3cc(C(N)Cc4ccc(O)cc4)nn3)CC2)n1 (stereo not given) | . | . | 0.713 | . | . | . | . | .
Cc1ccc(C(=O)N/N=C/c2ccc(-c3ccccc3[N+](=O)[O-])o2)cn1 | 0.7 | -3.5 | . | -0.9 | 1.4 | . | . | .

High-throughput results from PubChem BioAssay.
